Measured values taken from PubChem BioAssay AID618 (Sanford-Burnham Center for Chemical Genomics, 2007).
Out of some 87,000 compounds screened, about 540 (0.62%) were called active. The rule behind the calls is not given here. What follows is part of a selection rich in actives, with near analogues and random picks from the rest. Entries that show only a call come without a potency. Potency and affinity values are given separately.

Assay: inhibitors of MT1-MMP promoter transcription, cell-based, luciferase reporter, luminescence (AID 618);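 note: actives suppress MT1-MMP promoter-driven transcription so potencies describe inhibitors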
Conditions: MT1-MMP promoter luciferase reporter cells

SMILES	outcome
CC(=O)Nc1ccc(NC(=O)C2CCCN(c3ncccn3)C2)cc1 (stereo not drawn)	inactive
O=[N+]([O-])/C(C(Cl)=C(Cl)Cl)=C(\Nc1ccc(F)cc1)n1cncn1	inactive
c1cnc(N2CC[N+]3(CCCC3)CC2)nc1	inactive
CC(C(=O)NC(=O)NC1CCCCC1)N1CCN(c2ccccn2)CC1 (stereo not drawn)	inactive
CC(C)COc1ccc(-c2nnc(-c3ccco3)o2)cc1	inactive
CCOC(=O)c1sc2nc(-c3ccco3)c3c(c2c1N)CC(C)(C)OC3	inactive
NC(=O)C1(N2CCCCC2)CCN(c2nc(-c3ccccc3)cs2)CC1	inactive
O=c1c2ccccc2nc2c3ccccc3c3nncn3n12	inactive
Fc1ccc(-c2nc3n(n2)Cc2ccccc2-3)cc1	active
O=C(NC1CC1)c1cc2c(s1)-c1ccccc1OC2	inactive
Cc1ccc(CC2CC(=O)N(c3cc(C)on3)C2=O)cc1 (stereo not drawn)	inactive
FC(F)C(F)(F)C(F)(F)C(F)(F)c1cc(-c2ccccc2)n[nH]1	inactive
O=C1CC(c2ccc(S(=O)(=O)N3CCCCC3)cc2)CN1 (stereo not drawn)	inactive
O=C1/C(=C\Nc2ccc(OC(F)(F)F)cc2)CCN1c1ncccn1	inactive
CCOC(=O)c1[nH]c(C)c(C(=O)OCC(=O)N2CCc3ccccc32)c1C	inactive
O=C1c2ccccc2C(=O)C1c1ccncc1	inactive
COCCn1c(C)cc(C(=O)CSc2ncn[nH]2)c1C	inactive
O=C(Cn1cnc2ccccc2c1=O)N1CCOCC1	inactive
COC(=O)c1cccc(NC(=O)c2cnoc2C)c1	inactive
COCCn1c(C)cc(C2=NNC(=Nc3ccc(OC)cc3)SC2)c1C	inactive
Cc1ccc(C(=O)Nc2nc3ccccc3s2)s1	inactive
Cc1nc2cc(NC(=O)N3c4ccccc4CC3C)ccc2n1C (stereo not drawn)	active
Cc1ccc(Oc2cc(-n3nc(C)cc3C)ncn2)cc1	inactive
COC(=O)c1sc(NC(=O)c2ccoc2C)nc1C	inactive
COC(=O)C1CCN(C(=O)c2ccc(NC(C)=O)cc2)CC1	inactive

SMILES	outcome
CCOC(=O)c1cnn(CCOC(=O)Cc2cccs2)c1NC(=O)Cc1cccs1	inactive
Nc1sc2c(c1C(=O)NC1CCS(=O)(=O)C1)CCCC2 (stereo not drawn)	inactive
C=CCN1CC(c2nc3ccccc3n2Cc2cccc3ccccc23)CC1=O (stereo not drawn)	inactive
COc1ccc(CCN(C(=O)c2ccccc2)C2=CC3CCC(C2)N3C)cc1OC (stereo not drawn)	inactive
Cc1ccc2c(c1)c1c3n2CCCNC3CCC1 (stereo not drawn)	inactive
CC(C)(C)C(=O)NC1CCN(S(C)(=O)=O)CC1	inactive
COc1ccc(OC)c(C2=Nn3c(nnc3-c3cc(OC)c(OC)c(OC)c3)SC2)c1	inactive
COc1ccc(C(=O)Nc2ccccc2C(=O)NCCN2CCOCC2)cc1	inactive
COc1ccc(N=C2NN=C(c3ccc4c(c3)OCCO4)CS2)cc1	inactive
O=C(OCn1ncc(Br)c(Br)c1=O)c1c(F)cccc1F	active
C=CCOc1cc(C)nc(-c2ccccc2O)n1	inactive
CCOC(=O)c1sc2nc3c(cc2c1N)COC(C)(CC)C3 (stereo not drawn)	inactive
COc1cc(-c2nnc3n2N=C(c2ccccc2)CS3)cc(OC)c1OC	active
CCOC(=O)c1cccc(NC(=O)c2cccnc2)c1	inactive
Cc1cc(C(=O)Cn2nnc(-c3ccc(Cl)cc3)n2)c(C)n1CC1CCCO1 (stereo not drawn)	inactive
COc1cccc(-c2nc(-c3ccccc3)no2)c1	inactive
CCOC(=O)CN(C(=O)Cn1nnc2ccccc21)C(C(=O)NCCOC)c1ccccc1C (stereo not drawn)	inactive
CCOC(=O)/C(=C\c1cccnc1)C(=O)c1cc(C(C)=O)c(Nc2ccccc2)s1	active
CCN(CC)S(=O)(=O)c1cccc(-c2nc3n(n2)Cc2ccccc2-3)c1	inactive
Cc1ccc(-c2noc(-c3cccs3)n2)cc1	inactive
O=C(CNC(=O)c1ccco1)NCC(=O)OCc1cccc(Cl)c1	inactive
O=C(CSc1nc2ccccc2c(=O)n1NC(=O)Cc1ccccc1)NCc1ccco1	inactive
CC1=CCC(C(=O)O)C(C(=O)Nc2nc3ccc(S(C)(=O)=O)cc3s2)C1 (stereo not drawn)	inactive
CCc1ccc(OCCNC(=O)c2ccc(S(=O)(=O)N(C)C)cc2)cc1	inactive
COc1ccc2[nH]c3nc(SCc4nnc(-c5ccc(C)cc5)o4)nnc3c2c1	inactive

SMILES	outcome
CCCNc1ncnc2c1cnn2-c1ccc(OC)cc1	inactive
O=C(CCN1C(=O)C2C3C=CC(C3)C2C1=O)N1CCN(c2ccccc2Cl)CC1 (stereo not drawn)	inactive
CCN=c1scc(C)n1/N=C/c1ccsc1	inactive
CCC(=O)Nc1ccc(NC(=O)c2ccccn2)cn1	inactive
COc1ccc(NC(=O)/C(Cl)=C(/Cl)S(=O)Cc2ccc(C)cc2)cn1 (stereo not drawn)	active
CCCCN(C)C(=O)c1oc2ccc(S(=O)(=O)N3CCCCCC3)cc2c1C	inactive
COc1ccc(NC(=O)c2cnc3sccn3c2=O)cc1	inactive
CCCNc1cc(C)oc(=O)c1C(=O)CCC	inactive
O=c1[nH]c(NCCO)nc2ncn(Cc3ccccc3)c12	inactive
O=C(Cn1cnc2ccccc2c1=O)OCC(=O)c1ccc2c(c1)OCCO2	inactive
CCOc1ccccc1C(=O)Nc1nnc(CC)s1	inactive
CCCc1[nH]n(-c2nc3ccccc3s2)c(=O)c1C=NCC(C)C	inactive
COc1ccc(NC(=S)N/C(=N/CS(=O)(=O)c2ccccc2)c2ccccc2)cc1	inactive
CCCn1c(=S)[nH]c2cc(OC)c(OC)cc2c1=O	inactive
Cc1noc(NS(=O)(=O)c2ccc(NC(=O)CSc3nc4ccccc4[nH]3)cc2)c1C	inactive
CC(=O)Nc1ccc2nc(-c3ccccn3)[nH]c2c1	inactive
Cc1c(C(=O)OCC(C)C)[nH]c2c1C(=O)CC(c1ccco1)C2 (stereo not drawn)	active
CCOC(=O)C(NS(=O)(=O)c1ccc(Br)cc1)C(C)C (stereo not drawn)	inactive
O=C(CN1CCN(c2ccccc2)CC1)Nc1ccccc1C(F)(F)F	inactive
c1ccc(-c2noc(-c3ccc4ccccc4c3)n2)nc1	active
Oc1c(C(c2ccco2)N2CCOCC2)sc2ncnn12 (stereo not drawn)	inactive
CN(C)S(=O)(=O)c1ccc(C(=O)OCC(=O)NC(=O)NCc2ccccc2)cc1	inactive
Cn1c(=NC(=O)CN2C(=O)C3CC=CCC3C2=O)sc2ccccc21 (stereo not drawn)	inactive
CC1CCN(C(=O)COc2ccccc2F)CC1	inactive
CCOC(=O)c1sc2nc3c(cc2c1N)COC(C)(C)C3	inactive

SMILES	outcome
CCn1c(C)nc2cc(S(=O)(=O)N3CCCC3)ccc21	inactive
COc1cccc2cc(-c3cn4ccc(C)cc4n3)c(=O)oc12	inactive
c1ccc(Nc2ccccn2)cc1	inactive
O=C(Nc1nc2ccccc2s1)c1ccc(Cl)s1	inactive
CC(C)NC(=O)c1ccccc1NC(=O)c1ccccc1N(C)S(C)(=O)=O	inactive
Cc1noc(C)c1CSc1nc2ccccc2c(=O)n1-c1ccc(Cl)cc1	inactive
Cc1nn2c(CN(C(=O)c3ccco3)c3ccccc3)nnc2c2ccccc12	inactive
COc1ccc(/C(C)=N\n2cnnc2)cc1	inactive
COc1nc(-c2ccc(C)cc2)ccc1-c1noc(-c2ccco2)n1	inactive
CCc1c(-c2ccccc2)nc2nc(C)c(C)nn12	inactive
O=C(CN1CCN(c2ccccc2)CC1)Nc1c(C(=O)C2CC2)oc2ccccc12	inactive
COc1ccccc1NC(=O)N1CCN(c2ccc3nncn3n2)CC1	inactive
CN(C)c1ccc(-c2noc(-c3ccccc3O)n2)cc1	active
Nc1ccc2oc(-c3cccc4ccccc34)nc2c1	inactive
COC(=O)c1ccccc1S(=O)(=O)Nc1ccc(OC)nc1	inactive
COc1ccc(NC(=O)CN(C2CCCCC2)S(C)(=O)=O)cc1OC	inactive
O=C(Nc1ccc(N2CCN(C(=O)c3ccco3)CC2)cc1)c1cccc(F)c1	inactive
O=C(c1ccc2nc(N3CCCCC3)sc2c1)N1CCN(Cc2ccc3c(c2)OCO3)CC1	inactive
COc1cc(C2CC(=O)n3c(nc4ccccc43)S2)cc(OC)c1OC (stereo not drawn)	inactive
CCOc1ccc(Br)cc1/C(C)=N\NC1=NCCN1	inactive
Cc1ccc2cc(CCNC(=O)C(C)C)c(=O)[nH]c2c1	inactive
Cc1ccc(NC(=O)c2c(C)nc(Nc3nc4ccccc4o3)nc2C)cc1	inactive
CC[C@H]1CN2CCc3cc(OC)c(OC)cc3[C@@H]2C[C@@H]1C[C@H]1NCCc2cc(OC)c(OC)cc21	active
CCc1cn([C@H]2C[C@H](O)[C@@H](CO)O2)c(=O)[nH]c1=O	inactive
O=C(NCc1ccccc1)c1ccc(Oc2ccc(C(=O)NCc3ccccc3)cc2)cc1	inactive

SMILES	outcome
COCc1nnc(NC(=O)c2sc3ccccc3c2Cl)s1	inactive
Nc1ccc2c(c1)C(=O)C(=O)c1ccccc1-2	active
Cc1cc(NC(=O)c2ccc3c(c2)OCCO3)no1	active
O=C(c1cccnc1)N1CCCc2ccccc21	inactive
COc1ccc(-c2noc(CCC(=O)NCCCN3CCC(Cc4ccccc4)CC3)n2)cc1	inactive
CCOC(=O)CS(=O)(=O)c1nc(-c2ccc(F)cc2)cc(C(F)(F)F)n1	active
COc1cc2c(cc1NC(=O)CN1C(=O)NC3(CCc4ccccc43)C1=O)oc1ccccc12 (stereo not drawn)	inactive
CCOc1ccc(C2Oc3nc(SC)nnc3-c3ccccc3N2C(C)=O)cc1OC (stereo not drawn)	inactive
COc1cc(OC)cc(-n2nnnc2SCC(=O)N2CCCC2)c1	inactive
O=C(Cc1ccc(Br)cc1)OCC(=O)c1ccc2c(c1)OCCO2	inactive
Cc1cc(C)nc(N2CCN(c3nc(C)nc4c3oc3ccccc34)CC2)n1	inactive
CCSC1=C(C#N)C(c2ccc(C)s2)CC(=O)N1 (stereo not drawn)	inactive
COc1cc(OC)cc(-c2cc3nc(C)c(CCC(=O)NC(C)CCc4ccco4)c(C)n3n2)c1 (stereo not drawn)	inactive
Cc1cc(C)c2c(N)c(C(=O)NC3CC3)sc2n1	inactive
O=C(O)C1C2C=CC(C2)C1C(=O)N1CCc2ccccc21 (stereo not drawn)	inactive
CCCCOc1ccc(CN2CCCCC2)cc1	inactive
Cn1cccc1Cc1nnc(SCC(=O)N2CCc3ccccc32)n1-c1ccc(F)cc1	inactive
COC(=O)c1c(O)c2ccccc2[nH]c1=O	inactive
COc1cccc2c1C(=O)c1c(O)c3c(c(O)c1C2=O)C[C@@](O)(C(=O)CO)C[C@@H]3O[C@H]1C[C@H](N)[C@H](O)[C@H](C)O1	inactive
COc1cccc(-c2noc(-c3cccnc3)n2)c1	inactive
CCC(=O)c1ccc(OCC(O)CN2CCN(C(c3ccccc3)c3ccccc3)CC2)cc1 (stereo not drawn)	inactive
c1ccc(-c2noc(-c3ccccc3-c3ccccc3)n2)cc1	inactive
COC(=O)Cc1ccc(NC(=O)c2ccc(C)c(C)c2)cc1	inactive
